Screening data: PubChem BioAssay, several laboratories
Rows were chosen to be rich in hits. Some 1.3% of all compounds tested hit in one or more screens of this group.
3CLpro inhibitor: SARS-CoV 3CLpro protease inhibitors, primary screen, biochemical, quenched FRET; Replicase polyprotein 1ab (Severe acute respiratory syndrome coronavirus), P0C6X7; recombinant SARS-CoV 3CLpro, quenched FRET peptide cleavage; inhibition, % at 6 µM; 0.14% of 290,000 active; AID 1706, 2009; in the data active means inhibition above about 12%
DUSP3 inh: VHR1 phosphatase inhibitors, primary screen, biochemical, absorbance, uHTS. 0.52% of 290,000 active. Dual specificity protein phosphatase 3 (Homo sapiens), P51452. AID 1654, 2009. inhibition, % at 13.3 µM. recombinant VHR phosphatase, pNPP absorbance; in the data active means inhibition above about 50%
Target sequence (P51452 whole entry, looked up): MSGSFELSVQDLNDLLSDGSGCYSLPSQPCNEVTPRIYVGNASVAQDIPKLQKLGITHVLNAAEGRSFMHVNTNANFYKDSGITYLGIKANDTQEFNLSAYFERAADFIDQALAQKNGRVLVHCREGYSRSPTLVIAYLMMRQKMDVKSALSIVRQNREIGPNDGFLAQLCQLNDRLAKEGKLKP
Mtb hypoxia inh: PubChem AID 1159583. M. tuberculosis hypoxia-regulated fluorescent reporter, fluorescence. fluorescence inhibition, % (no concentration beside the values). 0.1% of 300,000 active; in the data active means fluorescence inhibition mostly above about 23%, no sharp cut-off; inactive means mostly below about 17%
CCHF vOTU inh: CCHFV vOTU protease inhibitors, primary screen, biochemical, Pep-AMC substrate, fluorescence; inhibition, % at 11.5 µM; Crimean-Congo hemorrhagic fever virus L polyprotein viral ovarian tumor (vOTU) protease …; 0.55% of 370,000 active; AID 651958, 2012; in the data active means inhibition above about 30%
PriA SSB inh: inhibitors of Klebsiella pneumoniae PriA binding to SSB C-terminal tail, primary screen, biochemical, AlphaScreen. 0.6% of 430,000 active. AID 1272365, 2023. inhibition, % at 33 µM. AlphaScreen SSBct-PriA binding, biotinylated peptide; in the data active means inhibition mostly above about 37%, no sharp cut-off; inactive means mostly below about 20%
A number is an active result; ! = repeats disagree.

O=C(NCCCN1CCCC1)c1ccc2c(c1)N(Cc1ccccc1F)C(=O)c1ccccc1S2(=O)=O was read as 3CLpro inhibitor inactive, DUSP3 inh 51.3, Mtb hypoxia inh inactive, CCHF vOTU inh inactive and PriA SSB inh inactive.
For N#Cc1ccc(CN2CCN(C(=O)c3cn(Cc4ccccc4)nc3-c3cccnc3)CC2)cc1 the results were Mtb hypoxia inh inactive, CCHF vOTU inh inactive and PriA SSB inh inactive.
Screening COc1cccc(CNc2ccc3[nH]c(=O)[nH]c3c2)c1OCc1ccccc1 returned 3CLpro inhibitor inactive, DUSP3 inh inactive, Mtb hypoxia inh inactive and PriA SSB inh 47.
Screening Cc1ccc(C)c(NC(=S)N(CCc2nc3cc(C)c(C)cc3[nH]2)Cc2cccnc2)c1 returned 3CLpro inhibitor inactive, DUSP3 inh 53, Mtb hypoxia inh inactive, CCHF vOTU inh inactive and PriA SSB inh inactive.
O=C(NCc1nnc2c3ccccc3c(-c3ccccc3)nn12)c1ccccc1Cl was read as 3CLpro inhibitor inactive, DUSP3 inh inactive, Mtb hypoxia inh inactive, CCHF vOTU inh inactive and PriA SSB inh inactive.
Screening Nc1cccc(N2CCCC2=O)c1 returned PriA SSB inh inactive.
Screening O=[N+]([O-])c1cc(O)cc2cccnc12 returned PriA SSB inh inactive.
COc1ccc(NC(=O)Cn2c(=O)n(CC3CCCO3)c(=O)c3cc(OC)c(OC)cc32)c(OC)c1 (stereo not given) was read as 3CLpro inhibitor inactive, DUSP3 inh inactive, Mtb hypoxia inh inactive, CCHF vOTU inh inactive and PriA SSB inh inactive.
`CCOc1ccc(-c2csc(-n3nc(C)cc3NC(C)=O)n2)cc1` gave PriA SSB inh inactive.
Screening Cc1cccc(C)c1OCc1cc(C(=O)N2CCN(Cc3nccn3C)CC2)no1 returned 3CLpro inhibitor inactive, DUSP3 inh 58, Mtb hypoxia inh inactive, CCHF vOTU inh inactive and PriA SSB inh inactive.
`CC1(C)C2CCC(C2)C1(C)NC(=O)CNCc1cccs1` (stereo not given) gave 3CLpro inhibitor inactive, DUSP3 inh 51, CCHF vOTU inh inactive and PriA SSB inh inactive.
CCN(CCCNC(=O)CC(C(=O)N1CCc2ccccc21)n1ccnc1)c1cccc(C)c1 (stereo not given) was read as 3CLpro inhibitor inactive, DUSP3 inh inactive, Mtb hypoxia inh inactive, CCHF vOTU inh inactive and PriA SSB inh 47.
O=C(Cc1csc(NC(=O)C2CCC(=O)N2)n1)Nc1ccc2c(c1)OCCO2 (stereo not given) was read as PriA SSB inh inactive.
`Cc1cc(NC(=O)c2ccc(S(=O)(=O)N(C)C)cc2)n(-c2nc(-c3ccc(F)cc3)cs2)n1` gave PriA SSB inh inactive.
Screening CN1C(=O)Cc2cc(NC(=O)Nc3ccc(F)cc3)ccc21 returned PriA SSB inh inactive.
For CN(C)S(=O)(=O)c1cccc(NC(=S)NN=Cc2ccc(O)c(O)c2O)c1 the results were Mtb hypoxia inh inactive and PriA SSB inh 102.
COc1ccccc1-n1c(N)c(C(N)=O)sc1=S was read as 3CLpro inhibitor inactive, DUSP3 inh 52, Mtb hypoxia inh inactive, CCHF vOTU inh inactive and PriA SSB inh inactive.
`CCOc1ccc(CC(=O)Nc2cc(-c3cn4nc(OC)ccc4n3)ccc2Cl)cc1` gave PriA SSB inh inactive.
For CC(=NNc1nc2ccccc2s1)c1ncccn1 the results were CCHF vOTU inh inactive and PriA SSB inh inactive.
For Cc1cc(C)cc(N(C(=O)c2csnn2)C(C(=O)NC2CCCCC2)c2cccnc2)c1 (stereo not given) the results were 3CLpro inhibitor inactive, DUSP3 inh 53, Mtb hypoxia inh inactive, CCHF vOTU inh inactive and PriA SSB inh inactive.
For Cc1nc2c(ccc3nc(NC(=O)CCCS(=O)(=O)c4ccccc4)sc32)s1 the results were PriA SSB inh inactive.
O=[N+]([O-])c1cc(F)c2cccnc2c1O was read as 3CLpro inhibitor inactive, DUSP3 inh inactive, Mtb hypoxia inh inactive, CCHF vOTU inh inactive and PriA SSB inh inactive.
Screening NC(=NOC(=O)c1ccccc1Br)c1cccc([N+](=O)[O-])c1 returned Mtb hypoxia inh inactive and PriA SSB inh inactive.
COc1ccc([C@@H]2CC=C(C(=O)O)[C@H](c3ccc(Br)cc3)N2S(=O)(=O)c2ccccc2C)cc1 was read as Mtb hypoxia inh inactive, CCHF vOTU inh inactive and PriA SSB inh inactive.
CC(=O)Nc1ccc(C(=O)Nc2nc(-c3ccccn3)cs2)cc1 was read as 3CLpro inhibitor inactive, DUSP3 inh inactive, Mtb hypoxia inh inactive, CCHF vOTU inh inactive and PriA SSB inh 78.
`COc1cc(OC)c(NC(=O)c2cc3c(=O)[nH]c(C)cn3n2)cc1Cl` gave PriA SSB inh inactive.
Screening Cc1cc(CNC(=O)Nc2ccc3c(c2)OCO3)c(C)o1 returned PriA SSB inh 39.
For COc1cccc2cc(C(=O)Nc3ccc(Br)cc3C(=O)c3ccccc3Cl)oc12 the results were PriA SSB inh inactive.
O=S(=O)(c1ccc(Cl)s1)N1CCN(c2ccc(-c3ccccn3)nn2)CC1 was read as PriA SSB inh 55.
`C=CCC(C(=O)OC)(C(=O)OC)c1ccc([N+](=O)[O-])cn1` gave 3CLpro inhibitor inactive, DUSP3 inh 51.5, Mtb hypoxia inh inactive, CCHF vOTU inh inactive and PriA SSB inh inactive.
Cc1cccc(OCC(=O)Nc2cccc(C(=O)Nc3ccccc3C(=O)O)c2)c1 was read as 3CLpro inhibitor inactive, DUSP3 inh inactive, Mtb hypoxia inh inactive, CCHF vOTU inh inactive and PriA SSB inh inactive.
Cc1ccc(C(=O)NC2CC3CCCC(C2)N3Cc2ccccc2)cc1 (stereo not given) was read as 3CLpro inhibitor inactive, DUSP3 inh 53, Mtb hypoxia inh inactive, CCHF vOTU inh inactive and PriA SSB inh inactive.
For Cc1c(C(=O)N(Cc2ccc(N(C)C)cc2)CC2CCCO2)oc2ccccc12 (stereo not given) the results were 3CLpro inhibitor inactive, DUSP3 inh inactive, Mtb hypoxia inh inactive, CCHF vOTU inh inactive and PriA SSB inh 57.
Screening Cc1nc(-c2cccs2)sc1CNC(=O)c1ccc2ncsc2c1 returned PriA SSB inh inactive.
Screening CCOc1cc2c3c(c1)C1(Nc4ccccc4S1)C(=O)N3C(C)(C)CC2C (stereo not given) returned 3CLpro inhibitor inactive, DUSP3 inh inactive, Mtb hypoxia inh inactive, CCHF vOTU inh inactive and PriA SSB inh 40.
`COC(=O)c1ccccc1C(=O)N1CCCC(C(=O)c2ccc(OC)c(OC)c2)C1` (stereo not given) gave 3CLpro inhibitor inactive, DUSP3 inh inactive, Mtb hypoxia inh inactive, CCHF vOTU inh inactive and PriA SSB inh inactive.
COc1ccccc1NC(=O)CSc1nnc(-c2cccnc2)n1Cc1ccco1 was read as PriA SSB inh inactive.
For CCOc1ccccc1NC(=O)CSc1nccn1-c1ccc(C(=O)NCc2cccs2)cc1 the results were PriA SSB inh 40.0.
For C[C@H](Oc1ccccc1)C(=O)N1CC(c2nc(-c3cccc(C(F)(F)F)c3)no2)C1 the results were PriA SSB inh inactive.
O=C(O)CNC(=O)CC1SC(=NN=C2CSC(=O)N2)NC1=O (stereo not given) was read as PriA SSB inh 95.
Cc1cc(C)c2sc(N(CCCN(C)C)C(=O)c3ccc(S(=O)(=O)N(C)Cc4ccccc4)cc3)nc2c1 was read as Mtb hypoxia inh inactive, CCHF vOTU inh inactive and PriA SSB inh 49.
